Screens (PubChem)
Hits are enriched below; roughly 12% of the tested compounds scored in any of these assays.
Shiga toxin inh – blocks Shiga toxin action in Vero cells; Vero cells, Shiga toxin protein synthesis inhibition reporter; inhibition, % at 38.7 µM; 290,000 compounds, 9.2% hits; in the data active = inhibition mostly above about 28%, no sharp cut-off; inactive = mostly below about 43%; note: 0% is about no effect
LASV entry inh – blocks Lassa virus binding to or entry into cells. 300,000 compounds, 1.2% hits. Lassa virus pseudotype entry inhibition, cell reporter. Potency, µM (doses to about 37.9 µM), for inactives: at the top dose activity change, negative = inhibition, actives largely listed as inhibitors; calls by dose curve; tested in HEK293 cells; note: potency is the fitted concentration of half-maximal effect; % is set by controls: 0 for no effect and ±100 for the full control effect; nearly all actives have a fitted effect of over 50% in size
Cycloheximide cs – counter-screen for Shiga toxin inhibitors: cycloheximide protein synthesis inhibition; cell reporter, cycloheximide protein synthesis inhibition counterscreen; max response, %; 300,000 compounds, 12% hits; AID 2314; in the data active = max response mostly above about 13%, no sharp cut-off; inactive = mostly below about 14%; note: read at 38.3 µM for the half of the compounds with a filed dose; 0% is about no effect
Marburg entry inh – blocks Marburg virus binding to or entry into cells | 300,000 compounds, 1.8% hits | Potency, µM (highest dose often 37.8 µM), inactives show top-dose activity change, negative = inhibition, usual class: inhibitors | Marburg virus pseudotyped entry inhibition, cell reporter; calls by dose curve; tested in HEK293 cells; note: potency is the fitted concentration of half-maximal effect; % is set by controls: 0 for no effect and ±100 for the full control effect
* marks the source's active call; other numbers are inactive results; ? = inconclusive; . = no result shown; ! = not confirmed by another sample; [ ] = remark or other dose.

SMILES	Shiga toxin inh	LASV entry inh	Cycloheximide cs	Marburg entry inh
Cc1csc(=Nc2ccccc2)n1C	38	-1%[46.1 µM]	22*	7%[46.1 µM]
O=C(Nc1ccc(Br)cn1)c1ccc2ccccc2c1	.	.	29*	.
O=C(Nc1cccc([N+](=O)[O-])c1)c1cccc(C(=O)Nc2cccc([N+](=O)[O-])c2)c1	-3	.	-5	.
N#Cc1nc(-c2cccs2)oc1NCC1CCCO1 (configuration not stated)	11	14%	9.3*	-2%
Cc1ccc(-n2c3c(cc(C(=O)Nc4cccc(Cl)c4)c2=O)C(=O)CC(C)(C)C3)cc1	.	-28%[46.1 µM]	.	.
CCOc1ccc2nc(NC(=O)CSc3ccc(Cl)cc3)sc2c1	39	?	18	?
CCN(CC)S(=O)(=O)c1cccc(C(=O)N/N=C/c2ccc(O)c(O)c2O)c1	4	6%	-3	1%
Cc1ccc(/C(N)=N/OC(=O)C(C)c2ccc([N+](=O)[O-])cc2)cc1 (configuration not stated)	19	0%[46.1 µM]	-5	?
C/C(=N\Nc1nc(C)cc(-c2ccccc2)n1)c1cccc(N)c1	23*	.	16*	.
COc1cc(C=c2c3ccccc3n3c2cc(-c2ccccc2)[n+]3C)cc(OC)c1OC	.	14µM*	.	?
CCCn1c(SCC(=O)Nc2cccc(S(=O)(=O)N(C)C)c2)nc2ccccc2c1=O	-1	-16%[46.1 µM]	-2	11µM*
Cc1ccc(NC(=O)c2ccc(=O)[nH]n2)cc1C	100*	24%[46.1 µM]	48*	?
CCOc1ccccc1/C=C/c1cc(C(=O)O)c2ccccc2n1	-6	9%[46.1 µM]	2	-15%[46.1 µM]
COc1cccc2cc(NC(=O)C3CCCCC3)c(=O)oc12	41	-4%	16*	?
CCN(CC1CCCO1)C(=O)c1cc(COc2ccccc2SC)on1 (configuration not stated)	82*	-4%	55*	13%
COc1ccc(/C=C/C(=O)c2cc(Br)ccc2OC(=O)c2ccco2)cc1OC	10	?	10	5.8µM*!
COC(=O)c1ccc(CN2C(=O)[C@]3(O[C@H](C)CC4=CCCC43)c3c(Br)cccc32)cc1 (some centres not stated)	.	.	.	5%[14.2 µM]
CN(C)S(=O)(=O)c1ccc(SCC(=O)N2CC(=O)Nc3ccccc32)nc1	.	15%	.	0%
COC(=O)Nc1nnc(/C=C/c2ccc(OC)cc2)s1	96*	?	58*	-26%
CC(=O)Nc1ccc(C(=O)OCC(=O)NCc2ccccc2)cc1	2	?	5	?
O=c1oc2ccccc2cc1-c1nc(-c2ccccc2)no1	107*	?	36*	?
Cc1ccc(NC(=S)N2CCCCCC2)cc1	75*	6%	37*	22%
COc1ccc(C2=NN(C(C#N)c3ccc(OC)c(OC)c3)C(c3ccccc3)C2)cc1 (configuration not stated)	113*	?	43*	?
O=c1cc(-c2ccccc2)[nH]c2nc3ccccc3n12	64*	?	40*	5.8µM*
O=C(Nc1ccc2c(c1)oc1ccccc12)c1cccnc1	58	-7%	38*	10%[46.1 µM]
SMILES	Shiga toxin inh	LASV entry inh	Cycloheximide cs	Marburg entry inh
C/C(=N/Oc1nc(C)cc(C)n1)c1ccc(Br)cc1	39	3%	11	7%
CCOc1ccccc1N1CCN(C(=O)c2ccc(OCC(=O)N3CCOCC3)c(OC)c2)CC1	-5	22%[46.1 µM]	-2	3%[46.1 µM]
COc1cc(NC(=O)c2cnc3c(-c4ccc(F)cc4)c(C)nn3c2C)cc(OC)c1	.	1%[46.1 µM]	.	.
CC(C)c1ccc(OCCCCCN2CCOCC2)cc1	116*	.	54*	.
CC(=O)c1cc(F)c(N2CCN(C(=O)c3ccco3)CC2)cc1C	0	-2%	31*	-3%
O=S(=O)(CCNCc1ccco1)NC1CCCCC1	.	12%[46.1 µM]	.	.
COc1ccc(CNC(=O)Cn2c(=O)oc3cc(S(=O)(=O)NCc4ccccc4)ccc32)cc1	.	-20%[46.1 µM]	.	.
Cc1ccnc2nc(C(=O)OCC(=O)Nc3ccc4c(c3)OCCO4)nn12	.	-2%[46.1 µM]	.	1%[46.1 µM]
CC(=O)c1ccc(N/C=C\C(=O)c2ccc(C)cc2)cc1	112*	?	53*	?
COC(OC)c1ccc(C#N)c(SCc2ccc(C)cc2)n1	21	15%	6	-4%
Cc1ccccc1C1CCCN(Cc2nc(CC3CC3)no2)C1 (configuration not stated)	29	-29%[46.1 µM]	-5	5%[46.1 µM]
c1ccc(-c2nc(-c3ccccn3)no2)cc1	-15	?	-5	?
CCOC(=O)N1CCN(c2ncnc3c2cnn3-c2ccc(Cl)cc2)CC1	-19	.	20*	-3%
COc1ccc(C(=O)O/N=C(/C)c2cccs2)cc1	61*	-4%	34*	-22%[46.1 µM]
COc1ccc2nc(NC(=O)c3cccnc3SC)sc2c1	35*	14%	61*	?
O=C(NC1=NCCS1)c1sc2ccccc2c1Cl	93*	?	47*	?
Cc1ccc(C)c(S(=O)(=O)Nc2cc(SCC(=O)O)c(O)c3ccccc23)c1	-1	?	14*	?
CC(=O)NS(=O)(=O)c1ccc(N=NN2CCCCC2)cc1	-7	1%	-2	33%
CC(C)(C)OC(=O)N1CCC(c2c(C(=O)N3CCN(C(=O)c4ccco4)CC3)cnn2-c2ccccc2Cl)CC1	.	17%[46.1 µM]	.	.
Cc1cc(Cl)ccc1OCCn1cncn1	-4	.	-1	.
CCCc1ccc(C(=O)NNC(=O)c2ccc(Br)cc2)cc1	-4	-1%	7	1%
c1ccc(-c2cc(-c3ccccc3)on2)cc1	67*	.	35*	.
CC1=NN(C(=O)CSCc2ccccc2)C(O)(c2ccccc2)C1 (configuration not stated)	32	.	16	.
O=C(CCNC(=O)c1ccccc1)NC1CCCc2ccccc21 (configuration not stated)	.	-5%	.	?
CC(C)Cc1nnc(NC(=O)CSc2ccccn2)s1	19	5%	23*	2%
SMILES	Shiga toxin inh	LASV entry inh	Cycloheximide cs	Marburg entry inh
Cc1ccc(OCc2nnc(SCC(=O)Nc3cccc4ccccc34)n2-c2ccccc2)cc1	7	?	1	13µM*
O=C(COC(=O)c1cc([N+](=O)[O-])ccc1NCCO)c1ccccc1	-11	12%	13	?
CN1CCN(c2ccccc2NC(=O)c2ccc(OCc3ccccc3)cc2)CC1	-12	?	-3	-19%[46.1 µM]
CCOC(=O)CCCCC(=O)c1[nH]c(=O)[nH]c1CSc1nnc2c3ccccc3n(C(C)C)c2n1	-12	3%	4	?
CN1C(=O)CC2(C=CC(=O)C=C2OC(=O)c2ccccc2)c2ccccc21 (configuration not stated)	15	.	2	.
COc1ccc(NC(=O)C2CC(=O)N/C(=N/NC(=O)c3ccc(Cl)cc3)S2)cc1 (configuration not stated)	8	-8%[46.1 µM]	1	-13%[46.1 µM]
O=C(NCCc1ccc(Cl)cc1)C1COc2ccccc2O1 (configuration not stated)	-3	11%[46.1 µM]	13*	-6%[46.1 µM]
CCCn1c(SCc2ccon2)nc2ccccc2c1=O	-10	-15%	-4	-1%
Cc1ccc(-c2nc(N/N=C/c3ccncc3)c3ccccc3n2)cc1	76*	?	55*	2.9µM*
